Consider one compound from PubChem BioAssay (EPA / NIEHS).

One may read the AC50 as the concentration giving half of the maximal activity seen.

Inconclusive results are not listed. Calls of active or inactive are those of the source. Rule for the calls: active = hit-call score of the fitted dose curve at least 0.9, where 1 is the maximum; inconclusive = response in the unintended direction; inactive = score below 0.9.

The nature of experiment [1]: TOX21_p53_BLA_p2_viability: Viability Assessment in the Tox21 HCT-116 p53 Agonism Beta-lactamase Assay, Phase 2 (AID 2283591).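 Note: compound exposure lasted 16 h at 37 °C; actives lower the ATP signal meaning cytotoxicity.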 An outline of the steps: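 HCT116 p53-bla cells, 4000/well, dosed after 5 h plating (217-fold dilution of DMSO stocks) and incubated 16 h at 37C. Viability taken as cellular ATP by CellTiter-Glo luminescence after 30 min RT; signal loss marks cytotoxicity.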

Experiment [2] addresses Cellular tumor antigen p53 (Homo sapiens) (UniProt P04637). Put plainly: TOX21_p53_BLA_p2_ratio: Tox21 HCT-116 p53 Agonism Beta-lactamase Assay, Ratio, Phase 2 (AID 2283592). An outline of the steps:
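Cleaved-to-uncleaved substrate ratio (460 vs 530 nm) measured in HCT116 cells with an inducible beta-lactamase reporter linked to p53 activity. Compounds incubated 16 h at 37C before 2 h room-temperature CCF4-AM loading.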

Experiment [3] in a line: TOX21_p53_BLA_p3_viability: Viability Assessment in the Tox21 HCT-116 p53 Agonism Beta-lactamase Assay, Phase 3 (AID 2283593).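 Note: cells exposed to compound for 16 h before reading.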 An outline of the steps: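 HCT116 cells, 4000/well, dosed 5 h after plating by pin transfer (217-fold dilution from DMSO stock) and incubated 16 h at 37C, 5% CO2. Viability read as ATP luminescence with CellTiter-Glo after 30 min at room temperature.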

Experiment [4] has as its target Cellular tumor antigen p53 (Homo sapiens) (UniProt P04637). Description: TOX21_p53_BLA_p3_ratio: Tox21 HCT-116 p53 Agonism Beta-lactamase Assay, Ratio, Phase 3 (AID 2283596). In short, it runs like this:
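Cells were seeded at 4000/well, rested 5 h at 37C, then dosed with DMSO compound solutions (217-fold dilution) for 16 h. CCF4-AM substrate was loaded for 2 h at room temperature, and the 460/530 nm emission ratio was fitted for gain of signal versus DMSO.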

The target is the same in experiment [5]. Put plainly: TOX21_p53_BLA_p5_ratio: Tox21 HCT-116 p53 Agonism Beta-lactamase Assay, Ratio, Phase 5 (AID 2283599). In short, it runs like this:
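HCT-116 p53-bla cells (4000/well) plated 5 h, dosed with compound (217-fold DMSO dilution) for 16 h at 37 C; CCF4-AM substrate 2 h at room temperature. Activity is the 460/530 nm emission ratio (405 nm excitation), fitted in gain-of-signal direction versus DMSO.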

Experiment [6] shares this target. Description: TOX21_p53_BLA_p4_ratio: Tox21 HCT-116 p53 Agonism Beta-lactamase Assay, Ratio, Phase 4 (AID 2283601). An outline of the steps: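 HCT-116 p53 beta-lactamase reporter cells (4000/well) preincubated 5 h, then compound (217-fold dilution of DMSO stock) for 16 h at 37C. CCF4-AM substrate added 2 h at room temperature; 460/530 nm emission ratio fitted upward versus DMSO.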

Chain of Cellular tumor antigen p53 (Homo sapiens) (P04637 whole entry, looked up): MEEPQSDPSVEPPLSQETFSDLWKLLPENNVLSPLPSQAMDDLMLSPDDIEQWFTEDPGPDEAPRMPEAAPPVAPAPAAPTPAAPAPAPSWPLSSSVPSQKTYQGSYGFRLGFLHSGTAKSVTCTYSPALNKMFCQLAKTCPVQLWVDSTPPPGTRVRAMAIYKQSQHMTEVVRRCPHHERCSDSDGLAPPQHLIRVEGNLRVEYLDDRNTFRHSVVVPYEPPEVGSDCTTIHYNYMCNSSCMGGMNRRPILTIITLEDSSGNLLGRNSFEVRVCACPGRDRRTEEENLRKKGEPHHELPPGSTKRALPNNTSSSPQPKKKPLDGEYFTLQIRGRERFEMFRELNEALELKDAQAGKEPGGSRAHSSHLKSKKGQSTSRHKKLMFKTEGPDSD

With `O=CC(Br)(Br)Br`, the result in experiment [1], in experiment [3], in experiment [4] and in experiment [6] was inactive. Besides, the AC50 in experiment [2] was 82.7 µM (active); in experiment [5] it was 29.9 µM (active).
